In PubChem BioAssay one finds composite z-score and z-score data, which are given here for five molecules.

Each structure is given as a SMILES string. Activity calls are given as the source filed them. Unless noted, no rule for the calls is given here.

For test [1], the system named is Wnt5a (protein binding on small-molecule microarray). In words: Wnt5a binders on small-molecule microarray, primary screen, biophysical, 635/667 nm fluorescence (AID 1142).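 Also: fluorescence read at 667 nm with signal to noise per printed feature.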 The conditions noted are these: 635 nm fluorescence, higher = more signal.
Test [2] can be described thus: cell viability in Huh7 cells, primary screen, cytotoxicity control for HCV replication inhibitor project, CellTiter-Glo luminescence, basal, 48 h (AID 1143).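 Also: Huh7 hepatoma cells carrying a hepatitis C replication reporter with no stimulus; test concentration not given here.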 The conditions noted are these: Huh7 HCV replicon, higher = more signal, called active from +8 up or from −8 down.
A short description of test [3]: P. aeruginosa biofilm formation inhibitors, primary screen, PAO1 strain, BacTiter-Glo luminescence, LB-PBS (AID 1144). The conditions noted are these: 12 h, higher = more signal.
Test [4] in a line: CREB reporter modulators without forskolin, primary screen, cell-based, PC12, CRE-LacZ reporter, unstimulated (AID 1145). As to conditions: no forskolin, luminescence, 4.5 h, higher = more signal, called active from +8 up or from −8 down.
Test [5] is described as follows: CREB reporter modulators under forskolin, primary screen, cell-based, PC12, CRE-LacZ reporter, forskolin-stimulated (AID 1146).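 Also: PC12 cells with 6xCRE LacZ reporter stimulated by forskolin 10 µM; beta-galactosidase reporter signal reflecting CREB driven transcription.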 As to conditions: luminescence, 4.5 h, higher = more signal, called active from +8 up or from −8 down.
In test [6] the target is Streptavidin (Streptomyces avidinii) (UniProt P22629). Description: streptavidin binders on small-molecule microarray, primary screen, artefact control for SMM compound annotation, biophysical, 635/667 nm fluorescence (AID 1147).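 Also: signal reflects streptavidin binding to arrayed compounds as a control protein.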 The conditions noted are these: streptavidin binding, higher = more signal.
Test [7] can be described thus: small-molecule binders of probe aInhba, primary screen, biochemical, small-molecule microarray, 635/667 nm fluorescence (AID 1148).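 Also: score merges 667nm spot fluorescence with signal-to-noise for antibody binding to printed compounds.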 As to conditions: higher = more signal.
Test [8] concerns the target Torsin-1A (Homo sapiens) (UniProt O14656). Description: torsin A binders from cell lysate, primary screen, small-molecule microarray, wild-type, 635/667 nm (AID 1149). The conditions noted are these: COS7 hTOR1A-WT lysate, 635 nm fluorescence, higher = more signal.
Test [9] shares this target. In words: small-molecule binders of mutant TOR1A in lysate, primary screen, cell lysate, small-molecule microarray, COS7 lysate, 635/667 nm fluorescence (AID 1150).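 Also: score pools 667 nm emission and signal to noise measuring lysate protein binding.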 The conditions noted are these: COS7 hTOR1A mutant lysate, 635 nm fluorescence, higher = more signal.
Test [10] deals with Sonic hedgehog protein (Shh). Description: small-molecule binders of Shh protein, primary screen, biochemical, small-molecule microarray, 635/667 nm fluorescence (AID 1151).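 Also: Shh protein binding to compounds spotted on small-molecule microarray slides; score combines spot fluorescence intensity with signal-to-noise across triplicate slides.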 As to conditions: small-molecule microarray binding, 635 nm fluorescence; higher = more signal.
Test [11] is described as follows: E. coli DRC41 culture turbidity changes, primary screen, E. coli filamentation inducer project, strain DRC41, OD650, 48 h (AID 1152).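 Also: E. coli MC1000 strain DRC41 lacking acrAB efflux pump and sulA.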 As to conditions: E. coli DRC41 (acrAB sulA), higher = more signal, called active from +8 up or from −8 down.
Test [12] can be described thus: small-molecule binders of probe aLefty1, primary screen, biochemical, small-molecule microarray, 635/667 nm fluorescence (AID 1153).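 Also: score merges spot fluorescence with signal-to-noise ratio from the scanned slide images.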 As to conditions: higher = more signal.
The nature of test [13]: PSAC antagonists in infected red cells, primary screen, cell-based, P. falciparum Indochina, OD700, 1 h (AID 1154). As to conditions: P. falciparum Indochina infected RBC osmotic lysis, higher = more signal, called active from +8 up or from −8 down.
The nature of test [14]: PSAC antagonists in infected red cells, primary screen, cell-based, P. falciparum Indochina, OD700, 2 h (AID 1155).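 Also: lysis reports solute entry through the parasite surface anion channel PSAC; channel blockers reduce lysis of infected cells.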 The conditions noted are these: P. falciparum Indochina infected erythrocytes, osmotic lysis OD700; higher = more signal, called active from +8 up or from −8 down.
The nature of test [15]: osmotic lysis modulators in infected erythrocytes, primary screen, PSAC antagonist project, cell-based, P. falciparum Indochina, OD700, 3 h (AID 1156). As to conditions: higher = more signal, called active from +8 up or from −8 down.
A short description of test [16]: PSAC antagonists in infected red cells, primary screen, cell-based, P. falciparum Indochina, OD700, 18 h (AID 1157). As to conditions: P. falciparum Indochina infected erythrocytes, osmotic lysis OD700, 18 h; higher = more signal, called active from +8 up or from −8 down.
Test [17] is described as follows: modulators of S6 phosphorylation in cells, primary screen, cell-based, A549, cytoblot, luminescence, serum-stimulated (AID 1158).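 Also: serum-stimulated A549 lung adenocarcinoma cells; signal is phosphorylated S6 detected by cytoblot immunostaining with HRP secondary.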 The conditions noted are these: A549 phospho-S6 cytoblot, 5 h, higher = more signal.
Test [18] addresses NADPH oxidase 2 (Homo sapiens) (UniProt P04839). In words: NOX2-dependent H2O2 signal modulators, primary screen, NOX inhibitor project, cell-based, HEK293-NOX2, PMA-stimulated, Amplex Red fluorescence (AID 1159). Also: test concentration not given here. As to conditions: 45 min, higher = more signal, called active from +8 up or from −8 down.
Test [19] addresses NADPH oxidase 4 (Homo sapiens) (UniProt Q9NPH5). Description: NOX4-dependent H2O2 signal modulators, primary screen, NOX inhibitor project, cell-based, HEK293-NOX4, tetracycline-induced, Amplex Red fluorescence (AID 1160). The conditions noted are these: 45 min, higher = more signal, called active from +8 up or from −8 down.
Test [20] concerns the target NADPH oxidase 5 (Homo sapiens) (UniProt Q96PH1). Description: NOX5-dependent H2O2 signal modulators, primary screen, NOX inhibitor project, cell-based, HEK293-NOX5, Amplex Red fluorescence (AID 1161). As to conditions: HEK293-NOX5, ionomycin, 45 min, higher = more signal.

Sequence of Torsin-1A (Homo sapiens) (O14656 whole entry, looked up): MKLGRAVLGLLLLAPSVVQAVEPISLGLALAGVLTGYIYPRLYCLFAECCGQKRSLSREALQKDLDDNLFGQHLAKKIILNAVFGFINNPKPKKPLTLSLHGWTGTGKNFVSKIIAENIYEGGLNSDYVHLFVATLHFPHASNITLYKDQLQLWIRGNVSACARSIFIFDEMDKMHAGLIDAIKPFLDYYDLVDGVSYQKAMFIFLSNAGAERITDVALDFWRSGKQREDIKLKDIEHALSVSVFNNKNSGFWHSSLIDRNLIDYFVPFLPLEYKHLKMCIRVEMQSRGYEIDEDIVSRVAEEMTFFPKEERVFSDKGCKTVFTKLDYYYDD
Sequence of NADPH oxidase 4 (Homo sapiens) (Q9NPH5 whole entry, looked up): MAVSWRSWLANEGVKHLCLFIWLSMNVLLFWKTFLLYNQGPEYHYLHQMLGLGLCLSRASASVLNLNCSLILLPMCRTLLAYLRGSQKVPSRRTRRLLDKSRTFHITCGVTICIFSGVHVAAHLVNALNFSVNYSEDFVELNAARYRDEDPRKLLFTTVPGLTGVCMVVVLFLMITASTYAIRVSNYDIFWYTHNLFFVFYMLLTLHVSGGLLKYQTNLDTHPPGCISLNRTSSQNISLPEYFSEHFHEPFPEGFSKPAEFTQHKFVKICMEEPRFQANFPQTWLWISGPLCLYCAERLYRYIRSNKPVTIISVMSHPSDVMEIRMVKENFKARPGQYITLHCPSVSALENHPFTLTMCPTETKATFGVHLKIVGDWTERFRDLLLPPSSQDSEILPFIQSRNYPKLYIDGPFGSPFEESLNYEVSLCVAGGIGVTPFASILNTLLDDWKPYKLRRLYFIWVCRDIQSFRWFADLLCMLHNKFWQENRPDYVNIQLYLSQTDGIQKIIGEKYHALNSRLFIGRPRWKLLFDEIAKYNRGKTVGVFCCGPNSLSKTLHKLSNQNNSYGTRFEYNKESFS
Sequence of Streptavidin (Streptomyces avidinii) (P22629 whole entry, looked up): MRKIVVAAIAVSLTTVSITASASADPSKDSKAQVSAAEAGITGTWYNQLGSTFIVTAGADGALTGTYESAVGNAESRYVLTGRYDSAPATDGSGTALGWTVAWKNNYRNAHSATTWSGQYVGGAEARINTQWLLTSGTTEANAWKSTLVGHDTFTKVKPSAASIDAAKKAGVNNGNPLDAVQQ
Sequence of NADPH oxidase 5 (Homo sapiens) (Q96PH1 whole entry, looked up): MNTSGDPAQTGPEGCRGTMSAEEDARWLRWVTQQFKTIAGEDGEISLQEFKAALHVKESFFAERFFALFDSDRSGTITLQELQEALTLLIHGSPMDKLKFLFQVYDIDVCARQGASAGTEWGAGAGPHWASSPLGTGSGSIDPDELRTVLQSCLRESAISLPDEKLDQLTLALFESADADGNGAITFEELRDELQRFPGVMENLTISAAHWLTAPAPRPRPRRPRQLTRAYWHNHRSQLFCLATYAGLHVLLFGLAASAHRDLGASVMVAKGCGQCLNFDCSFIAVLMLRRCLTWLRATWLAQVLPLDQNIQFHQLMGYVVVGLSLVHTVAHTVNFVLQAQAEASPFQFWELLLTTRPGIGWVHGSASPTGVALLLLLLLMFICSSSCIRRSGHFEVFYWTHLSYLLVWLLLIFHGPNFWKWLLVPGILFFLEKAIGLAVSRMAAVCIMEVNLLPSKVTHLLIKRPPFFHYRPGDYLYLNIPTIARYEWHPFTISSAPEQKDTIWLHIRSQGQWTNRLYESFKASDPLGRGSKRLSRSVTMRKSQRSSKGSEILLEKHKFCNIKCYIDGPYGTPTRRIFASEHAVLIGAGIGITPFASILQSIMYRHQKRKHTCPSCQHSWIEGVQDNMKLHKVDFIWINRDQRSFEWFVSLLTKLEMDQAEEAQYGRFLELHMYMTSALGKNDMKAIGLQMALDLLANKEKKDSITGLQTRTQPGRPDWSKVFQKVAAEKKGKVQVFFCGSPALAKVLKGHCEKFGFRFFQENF
Sequence of NADPH oxidase 2 (Homo sapiens) (P04839 whole entry, looked up): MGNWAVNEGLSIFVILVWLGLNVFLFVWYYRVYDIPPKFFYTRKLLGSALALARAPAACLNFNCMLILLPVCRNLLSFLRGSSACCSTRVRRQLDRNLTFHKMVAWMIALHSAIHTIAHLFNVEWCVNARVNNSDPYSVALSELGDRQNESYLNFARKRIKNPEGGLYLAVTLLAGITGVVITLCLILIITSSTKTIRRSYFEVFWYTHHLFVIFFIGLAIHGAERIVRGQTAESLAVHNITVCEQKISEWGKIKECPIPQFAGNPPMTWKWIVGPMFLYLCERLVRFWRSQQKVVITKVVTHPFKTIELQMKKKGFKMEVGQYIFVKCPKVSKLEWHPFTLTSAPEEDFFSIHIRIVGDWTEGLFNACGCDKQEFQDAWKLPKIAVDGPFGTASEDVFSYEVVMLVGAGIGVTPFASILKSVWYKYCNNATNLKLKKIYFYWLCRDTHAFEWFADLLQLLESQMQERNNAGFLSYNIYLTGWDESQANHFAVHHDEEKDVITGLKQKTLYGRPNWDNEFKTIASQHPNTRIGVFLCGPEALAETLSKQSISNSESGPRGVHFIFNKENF

For `COc1cc(C(O)C2C=CC3C(=O)N(Cc4ccccc4)C(=O)C3N2n2cnnc2)cc(OC)c1OC` (stereo not given), the composite z-score came out at 0.388 in [1]; 0.267 in test [6]; 0.255 in [7]; 0.683 with Torsin-1A (Homo sapiens) [8]; 0.671 in the test with Torsin-1A (Homo sapiens) [9]; 0.131 in [10]. Also, the composite z-score in [12] came out at 0.431. The z-score was -0.429 (inactive) in test [2]; -1.77 (inactive) in [3]; 0.636 (inactive) in test [4]; -0.634 (inactive) in test [5]; 1.31 (inactive) in test [11]; 1.15 (inactive) in [13]. Further, the z-score in test [14] was -0.129 (inactive); in [15], -0.666 (inactive); in [16], -1.04 (inactive); in test [17] it was 0.866; in test [18], 1.24 (inactive); in test [19], -0.564 (inactive). This molecule also came in with a z-score in test [20] of -0.665.
Consider `COCC(=C=CC[C@@H](O)c1ccc(OCCO)cc1)CCO`, for which the composite z-score in test [1] is 0.0576; in [6], -0.471; in [7], -0.0762; with Torsin-1A (Homo sapiens) [8], 0.995; in the test with Torsin-1A (Homo sapiens) [9], 0.966; in test [10], 1.59. Moreover, in [12], the composite z-score was found to be 0.0391. For the same molecule, the z-score in test [2] is -0.258 (inactive); in test [3], -0.934 (inactive); in test [4], 0.0986 (inactive); in test [5], -0.482 (inactive); in test [11] it was 1.15 (inactive); in test [13] it was 6.19 (inactive). In addition, the z-score is 0.492 (inactive) in test [14]; 1.32 (inactive) in test [15]; 0.381 (inactive) in [16]; 0.357 in [17]; -2.03 (inactive) in [18]; -0.406 (inactive) in test [19]. The molecule further showed a z-score in [20] of -0.727.
As to `Nc1cc(Br)ccc1C(=O)O`, the composite z-score was 0.0415 in test [1]; 0.689 in [6]; -0.0719 in [7]; 0.136 with Torsin-1A (Homo sapiens) [8]; 0.474 in the test with Torsin-1A (Homo sapiens) [9]; 0.0009 in [10]. The composite z-score in [12] was 0.139. For the same molecule, the z-score is 0.389 (inactive) in test [2]; 0.0538 (inactive) in [3]; 0.209 (inactive) in test [4]; -0.929 (inactive) in test [5]; 0.813 (inactive) in [11]; -0.319 (inactive) in test [13]. The z-score in [14] is 0.371 (inactive); in test [15], -0.611 (inactive); in test [16], 0.0089 (inactive); in test [17], 0.265; in test [18] it was 0.0525 (inactive); in test [19], -0.204 (inactive). Moreover, the z-score in [20] came to 0.142.
Turning to `O=C1N(CCS(=O)(=O)c2ccccc2)Cc2ccccc2[C@@H]2OC(c3ccc(OCCCO)cc3)=N[C@]12CCS(=O)(=O)c1ccccc1`, the composite z-score is 1.24 in test [1]; 0.844 in [6]; -0.108 in [7]; 0.827 with Torsin-1A (Homo sapiens) [8]; 1.51 in the test with Torsin-1A (Homo sapiens) [9]; 1.4 in [10]. Further, the composite z-score in test [12] is 0.568. Besides, the z-score in test [2] was -1.5 (inactive); in test [3] it was 0.151 (inactive); in test [4], 3.2 (inactive); in test [5], -0.897 (inactive); in test [11], -0.769 (inactive); in test [13], 26 (active). Further, the z-score in [14] is 18.8 (active); in test [15] it was 3.14 (inactive); in test [16], 2.44 (inactive); in test [17], -0.355; in [18], 1.5 (inactive); in test [19] it was 2.01 (inactive). In [20], this molecule displayed a z-score of 1.96.
In the case of `CC(C)c1ccc(NN2C(C(O)Cc3ccccc3)C=CC3C(=O)N(c4ccccc4)C(=O)C32)cc1` (stereo not given), the composite z-score was 0.204 in test [1]; 1.87 in test [6]; -0.152 in test [7]; 0.14 with Torsin-1A (Homo sapiens) [8]; 0.815 with Torsin-1A (Homo sapiens) [9]; -0.154 in [10]. Moreover, the composite z-score in test [12] turned out to be 0.181. The z-score in [2] is -0.695 (inactive); in test [3], -0.221 (inactive); in test [4], 0.243 (inactive); in test [5] it was 2.48 (inactive); in test [11], -1.76 (inactive); in test [13] it was 1.93 (inactive). In addition, the z-score is 1.31 (inactive) in [14]; 0.127 (inactive) in test [15]; 1.05 (inactive) in test [16]; -1.27 in test [17]; -0.343 (inactive) in test [18]; -3.62 (inactive) in test [19]. Also, the z-score in test [20] was -2.69.
